For part of these data: Results with a measured potency or affinity are listed apart. Active and inactive are the calls of the source.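 How the source made its calls, unless noted: active means fitted half-maximal concentration within the tested range, moderate curve steepness, significant signal drop, and little compound fluorescence or bead-linkage interference; inactive means the rest.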
Legend:
[1] = target: Cell division control protein 42 homolog (Homo sapiens) (UniProt P60953); assay: activated mutant Cdc42 GTP-binding inhibitors, dose response, biochemical, multiplex bead flow cytometry, Bodipy-FL-GTP (AID 1333;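 active means fitted half-maximal concentration within the tested dose range, moderate curve steepness, a statistically real signal drop, and little compound fluorescence or tag-binding interference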)
Sequence of Cell division control protein 42 homolog (Homo sapiens) (P60953 whole entry, looked up): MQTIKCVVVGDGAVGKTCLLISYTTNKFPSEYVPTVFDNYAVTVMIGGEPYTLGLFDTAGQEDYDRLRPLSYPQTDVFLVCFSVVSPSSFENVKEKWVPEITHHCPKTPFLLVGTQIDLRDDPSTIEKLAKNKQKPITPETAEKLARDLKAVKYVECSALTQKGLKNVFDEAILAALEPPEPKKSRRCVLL

[2] = target: Cell division control protein 42 homolog (Homo sapiens) (UniProt P60953); assay: wildtype Cdc42 GTP-binding inhibitors, dose response, biochemical, multiplex bead flow cytometry, Bodipy-FL-GTP (AID 1334); conditions: bead-based flow cytometry, Bodipy-FL-GTP binding to GST-Cdc42; at 100 µM (top of the series) unless noted
[3] = target: GTPase HRas (Homo sapiens) (UniProt P01112); assay: inhibitors of GTP binding to wildtype Ras, dose response, biochemical, multiplex bead flow cytometry (AID 1335;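 active means fitted half-maximal concentration within 10 nM to 100 µM, steepness 0.5 to 2, significant signal drop, low assay interference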); conditions: bead-based flow cytometry, Bodipy-GTP binding to GST-Ras; at 100 µM (top of the series) unless noted
Sequence of GTPase HRas (Homo sapiens) (P01112 whole entry, looked up): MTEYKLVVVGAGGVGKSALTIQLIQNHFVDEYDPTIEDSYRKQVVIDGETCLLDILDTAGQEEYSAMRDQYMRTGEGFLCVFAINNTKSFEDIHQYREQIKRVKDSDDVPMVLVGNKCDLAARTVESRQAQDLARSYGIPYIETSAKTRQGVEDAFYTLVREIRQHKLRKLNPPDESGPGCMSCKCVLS

[4] = tested on: Ras-related protein Rab-7a (dog), GTP binding; assay: Rab7 GTP binding inhibitors, potency, dose response, biochemical, wildtype, multiplex bead flow cytometry (AID 1336; call rule not given here)
[5] = target: Ras-related C3 botulinum toxin substrate 1 (Homo sapiens) (UniProt P63000); assay: wildtype Rac1 GTP binding inhibitors, dose response, biochemical, multiplex bead flow cytometry (AID 1340;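 active means dose curve with midpoint inside tested range, moderate steepness, plateau gap beyond fit error, low compound glow and bead-link interference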); conditions: GST-Rac1 beads, Bodipy-FL-GTP binding; at 100 µM (top of the series) unless noted
[6] = target: GTPase HRas (Homo sapiens) (UniProt P01112); assay: activated Ras mutant GTP binding inhibitors, dose response, biochemical, multiplex bead flow cytometry (AID 1341;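 active means dose-response curve with midpoint inside the tested range, moderate steepness, significant amplitude and little compound fluorescence or bead-attachment interference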;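 further: GST-tagged constitutively activated Ras mutant immobilized on beads and multiplexed with other GTPases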)

## Cc1cc2ncn(CCC(=O)NC(C)(C)C)c2cc1C
[1]
  outcome: inactive
[2]
  fluorescence, percent of control (lower = inhibition): 40%
[3]
  GTP binding, percent of control: 88.1%
[4]
  outcome: inactive
[5]
  GTP binding signal, raw median fluorescence (lower = inhibition) (MCF (arbitrary fluorescence units)): 320
[6]
  outcome: inactive

## O=C(O)c1ccccc1NCc1c(Cl)cccc1Cl
[1]
  outcome: inactive
[2]
  fluorescence, percent of control (lower = inhibition): 59.4%
[3]
  GTP binding, percent of control: 87.4%
[4]
  outcome: inactive
[5]
  GTP binding signal, raw median fluorescence (lower = inhibition) (MCF (arbitrary fluorescence units)): 30.2
[6]
  outcome: inactive

## O=c1n(Cc2ccc(Cl)cc2)c2sc3c(c2c2ncnn12)CCCC3
[1]
  outcome: inactive
[2]
  fluorescence, percent of control (lower = inhibition): 78.9%
[3]
  GTP binding, percent of control: 126%
[4]
  outcome: inactive
[5]
  GTP binding signal, raw median fluorescence (lower = inhibition) (MCF (arbitrary fluorescence units)): 146
[6]
  outcome: inactive

## CC(C)CCn1c(CN2CCN(Cc3ccccc3)CC2)nc2c1c(=O)n(C)c(=O)n2C
[1]
  outcome: inactive
[2]
  fluorescence, percent of control (lower = inhibition): 89.2%
[3]
  GTP binding, percent of control: 165%
[4]
  outcome: inactive
[5]
  GTP binding signal, raw median fluorescence (lower = inhibition) (MCF (arbitrary fluorescence units)): 178
[6]
  outcome: inactive

## Cc1ccc(NC(=O)Nc2ccnc(-c3cccnc3)n2)cc1
[1]
  outcome: inactive
[2]
  fluorescence, percent of control (lower = inhibition): 36.6%
[3]
  GTP binding, percent of control: 73.3%
[4]
  outcome: inactive
[5]
  GTP binding signal, raw median fluorescence (lower = inhibition) (MCF (arbitrary fluorescence units)): 162
[6]
  outcome: inactive

## COc1ccc(/C=C2\N=C(SC)SC2=O)cc1OC
[1]
  outcome: inactive
[2]
  fluorescence, percent of control (lower = inhibition): 86.4%
[3]
  GTP binding, percent of control: 150%
[4]
  outcome: inactive
[5]
  GTP binding signal, raw median fluorescence (lower = inhibition) (MCF (arbitrary fluorescence units)): 186
[6]
  outcome: inactive

## Cn1nc(C(=O)Nc2cccnc2)c2ccccc2c1=O
[1]
  outcome: inactive
[2]
  fluorescence, percent of control (lower = inhibition): 49%
[3]
  GTP binding, percent of control: 111%
[4]
  outcome: inactive
[5]
  GTP binding signal, raw median fluorescence (lower = inhibition) (MCF (arbitrary fluorescence units)): 135
[6]
  outcome: inactive

## Cc1cc(C)n2nc(C(=O)Nc3ccc(S(=O)(=O)N4CCCC4)cc3)nc2n1
[1]
  outcome: inactive
[2]
  fluorescence, percent of control (lower = inhibition): 37%
[3]
  GTP binding, percent of control: 82.5%
[4]
  outcome: inactive
[5]
  GTP binding signal, raw median fluorescence (lower = inhibition) (MCF (arbitrary fluorescence units)): 257
[6]
  outcome: inactive

## O=C(COc1ncnc2cc([N+](=O)[O-])ccc12)NCc1ccc2c(c1)OCO2
[1]
  outcome: inactive
[2]
  fluorescence, percent of control (lower = inhibition): 42.7%
[3]
  GTP binding, percent of control: 56.9%
[4]
  outcome: inactive
[5]
  GTP binding signal, raw median fluorescence (lower = inhibition) (MCF (arbitrary fluorescence units)): 118
[6]
  outcome: inactive

## CCOC(=O)Cn1nnnc1CN(Cc1cccs1)Cc1cc2cc(C)cc(C)c2[nH]c1=O
[1]
  outcome: inactive
[2]
  fluorescence, percent of control (lower = inhibition): 81.6%
[3]
  GTP binding, percent of control: 161%
[4]
  outcome: inactive
[5]
  GTP binding signal, raw median fluorescence (lower = inhibition) (MCF (arbitrary fluorescence units)): 171
[6]
  outcome: inactive

## Cc1cc(C)c2sc(N(CCN(C)C)C(=O)c3cc(Cl)sc3Cl)nc2c1
[1]
  outcome: inactive
[2]
  fluorescence, percent of control (lower = inhibition): 33.6%
[3]
  GTP binding, percent of control: 78.8%
[4]
  outcome: inactive
[5]
  GTP binding signal, raw median fluorescence (lower = inhibition) (MCF (arbitrary fluorescence units)): 283
[6]
  outcome: inactive

## COc1nc(Nc2ccc(O)cc2)nc(OC(C(F)(F)F)C(F)(F)F)n1
[1]
  outcome: inactive
[2]
  fluorescence, percent of control (lower = inhibition): 101%
[3]
  GTP binding, percent of control: 161%
[4]
  outcome: inactive
[5]
  GTP binding signal, raw median fluorescence (lower = inhibition) (MCF (arbitrary fluorescence units)): 172
[6]
  outcome: inactive

## O=[N+]([O-])c1ccccc1/C=C/C=N/n1c(-c2ccco2)n[nH]c1=S
[1]
  outcome: inactive
[2]
  fluorescence, percent of control (lower = inhibition): 28.1%
[3]
  GTP binding, percent of control: 72.9%
[4]
  outcome: inactive
[5]
  GTP binding signal, raw median fluorescence (lower = inhibition) (MCF (arbitrary fluorescence units)): 221
[6]
  outcome: inactive

## O=C1/C(=C/c2ccc(N3CCOCC3)o2)SC(=Nc2ccccc2)N1CCc1c[nH]c2ccccc12
[1]
  outcome: inactive
[2]
  fluorescence, percent of control (lower = inhibition): 104%
[3]
  GTP binding, percent of control: 114%
[4]
  outcome: inactive
[5]
  GTP binding signal, raw median fluorescence (lower = inhibition) (MCF (arbitrary fluorescence units)): 242
[6]
  outcome: inactive

## COC(=O)CSc1nc2cc(Cl)ccc2c(=O)n1C1CCCC1
[1]
  outcome: inactive
[2]
  fluorescence, percent of control (lower = inhibition): 98%
[3]
  GTP binding, percent of control: 180%
[4]
  outcome: inactive
[5]
  GTP binding signal, raw median fluorescence (lower = inhibition) (MCF (arbitrary fluorescence units)): 186
[6]
  outcome: inactive

## O=C(COc1ccccc1-c1ccccc1)N/N=C/c1ccncc1
[1]
  outcome: inactive
[2]
  fluorescence, percent of control (lower = inhibition): 33.3%
[3]
  GTP binding, percent of control: 77.4%
[4]
  outcome: inactive
[5]
  GTP binding signal, raw median fluorescence (lower = inhibition) (MCF (arbitrary fluorescence units)): 247
[6]
  outcome: inactive

## CNC(=O)C(C)NS(=O)(=O)c1ccc(F)cc1 (configuration not stated)
[1]
  outcome: inactive
[2]
  fluorescence, percent of control (lower = inhibition): 50.9%
[3]
  GTP binding, percent of control: 66.5%
[4]
  outcome: inactive
[5]
  GTP binding signal, raw median fluorescence (lower = inhibition) (MCF (arbitrary fluorescence units)): 236
[6]
  outcome: inactive

## Cc1cc(C)n(C(=O)CNC(=O)c2ccc3c(c2)OCCO3)n1
[1]
  outcome: inactive
[2]
  fluorescence, percent of control (lower = inhibition): 53.2%
[3]
  GTP binding, percent of control: 61.7%
[4]
  outcome: inactive
[5]
  GTP binding signal, raw median fluorescence (lower = inhibition) (MCF (arbitrary fluorescence units)): 200
[6]
  outcome: inactive

## O=C(CSc1ncccc1C(=O)O)c1ccc2ccccc2c1
[1]
  outcome: inactive
[2]
  fluorescence, percent of control (lower = inhibition): 48.7%
[3]
  GTP binding, percent of control: 66.6%
[4]
  outcome: inactive
[5]
  GTP binding signal, raw median fluorescence (lower = inhibition) (MCF (arbitrary fluorescence units)): 0
[6]
  outcome: inactive

## O=C1c2oc3ccc(Br)cc3c(=O)c2C(c2cccc(F)c2)N1CCO (configuration not stated)
[1]
  outcome: inactive
[2]
  fluorescence, percent of control (lower = inhibition): 36.4%
[3]
  GTP binding, percent of control: 81.2%
[4]
  outcome: inactive
[5]
  GTP binding signal, raw median fluorescence (lower = inhibition) (MCF (arbitrary fluorescence units)): 276
[6]
  outcome: inactive

## CCCCn1c(SCC(=O)c2ccccc2)nc2c1c(=O)[nH]c(=O)n2C
[1]
  outcome: inactive
[2]
  fluorescence, percent of control (lower = inhibition): 48.7%
[3]
  GTP binding, percent of control: 61.3%
[4]
  outcome: inactive
[5]
  GTP binding signal, raw median fluorescence (lower = inhibition) (MCF (arbitrary fluorescence units)): 197
[6]
  outcome: inactive

## O=C(Nc1cccc2ccccc12)c1cnccn1
[1]
  outcome: inactive
[2]
  fluorescence, percent of control (lower = inhibition): 85.4%
[3]
  GTP binding, percent of control: 156%
[4]
  outcome: inactive
[5]
  GTP binding signal, raw median fluorescence (lower = inhibition) (MCF (arbitrary fluorescence units)): 181
[6]
  outcome: inactive

## C=CCN1C(=NC(=O)CCCC(=O)O)SC2CS(=O)(=O)CC21 (configuration not stated)
[1]
  outcome: inactive
[2]
  fluorescence, percent of control (lower = inhibition): 38.3%
[3]
  GTP binding, percent of control: 85.7%
[4]
  outcome: inactive
[5]
  GTP binding signal, raw median fluorescence (lower = inhibition) (MCF (arbitrary fluorescence units)): 312
[6]
  outcome: inactive

## COc1ccc(O)c(CN2CCN(CCc3ccccc3)C(CCO)C2)c1 (configuration not stated)
[1]
  outcome: inactive
[2]
  fluorescence, percent of control (lower = inhibition): 37.3%
[3]
  GTP binding, percent of control: 84.3%
[4]
  outcome: inactive
[5]
  GTP binding signal, raw median fluorescence (lower = inhibition) (MCF (arbitrary fluorescence units)): 273
[6]
  outcome: inactive

## Cc1ccc(Sc2c(C)nn(C(=O)C3CC3)c2C)cc1
[1]
  outcome: inactive
[2]
  fluorescence, percent of control (lower = inhibition): 28.8%
[3]
  GTP binding, percent of control: 78.5%
[4]
  outcome: inactive
[5]
  GTP binding signal, raw median fluorescence (lower = inhibition) (MCF (arbitrary fluorescence units)): 236
[6]
  outcome: inactive

## S=c1[nH]nc(-c2ccco2)n1-c1ccc(Cl)cc1
[1]
  outcome: inactive
[2]
  fluorescence, percent of control (lower = inhibition): 28.4%
[3]
  GTP binding, percent of control: 67.6%
[4]
  outcome: inactive
[5]
  GTP binding signal, raw median fluorescence (lower = inhibition) (MCF (arbitrary fluorescence units)): 209
[6]
  outcome: inactive

## Nc1nn2c(-c3ccccc3)cc(=O)[nH]c2c1N=Nc1ccc(O)cc1
[1]
  outcome: inactive
[2]
  fluorescence, percent of control (lower = inhibition): 33.3%
[3]
  GTP binding, percent of control: 75.4%
[4]
  outcome: inactive
[5]
  GTP binding signal, raw median fluorescence (lower = inhibition) (MCF (arbitrary fluorescence units)): 188
[6]
  outcome: inactive
